Experimental data published in PubChem BioAssay AID1159580 (chemical genetic matrix, 2015).
Where “and” joins values, the source holds several entries; their conditions need not be identical. Equal values may be shown once. Hit rate of the full screen: of about 5,500 compounds, about 2,000 (36%) were called active. Roughly 18% stayed inconclusive and do not appear here. Rule as the data show it: active = normalized growth mostly below about 0.91 (no sharp cut-off); inconclusive = no clear call, values can overlap the other calls; inactive = mostly above about 0.92. Some of the results follow.

Assay: chemical genetic growth profiling, strain panel (AID 1159580);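 also: tested at 20 µM; growth read once vehicle control cultures reached saturation at 30 °C; 1 = growth at the plate median or of vehicle wells; lower values mean less growth of the strain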
Details: growth OD

Measured: normalized growth

C#CCN(C)Cc1ccccc1
inactive: S. cerevisiae deletion strains, locus YJR075W, strain HOC1, stronger effect = lower value 0.991 | S. cerevisiae deletion strains, locus YKL009W, strain mrt4, stronger effect = lower value 1.02 | S. cerevisiae deletion strains, locus YKL068W, stronger effect = lower value 1 | S. cerevisiae deletion strains, locus YKL085W, strain MDH1 (second series), stronger effect = lower value 1 | S. cerevisiae deletion strains, locus YKL085W, strain MDH1, stronger effect = lower value 1 | S. cerevisiae deletion strains, locus YKL160W, strain elf1, stronger effect = lower value 1.01 | S. cerevisiae deletion strains, locus YKL190W, strain CNB1, stronger effect = lower value 0.997 | S. cerevisiae deletion strains, locus YKR001C, strain vps1, stronger effect = lower value 1.02 | S. cerevisiae deletion strains, locus YKR026C, strain gcn3, stronger effect = lower value 1.02 | S. cerevisiae deletion strains, locus YKR091W, strain srl3, stronger effect = lower value 1.02 | S. cerevisiae deletion strains, locus YLL001W, strain dnm1, stronger effect = lower value 1.02 | S. cerevisiae deletion strains, locus YLL026W, stronger effect = lower value 1 | S. cerevisiae deletion strains, locus YLL041C, strain sdh2, stronger effect = lower value 0.968 | S. cerevisiae deletion strains, locus YLR027C, strain aat2, stronger effect = lower value 0.991 | S. cerevisiae deletion strains, locus YLR039C, strain RIC1, stronger effect = lower value 1.02 | S. cerevisiae deletion strains, locus YLR058C, strain SHM2, stronger effect = lower value 0.998 | S. cerevisiae deletion strains, locus YLR102C, strain apc9, stronger effect = lower value 1.01 | S. cerevisiae deletion strains, locus YLR113W, strain HOG1, stronger effect = lower value 1 | S. cerevisiae deletion strains, locus YLR221C, strain rsa3, stronger effect = lower value 1.01 | S. cerevisiae deletion strains, locus YLR258W, strain gsy2, stronger effect = lower value 1 | S. cerevisiae deletion strains, locus YLR262C, strain YPT6 (second series), stronger effect = lower value 1.05 | S. cerevisiae deletion strains, locus YLR262C, strain YPT6, stronger effect = lower value 0.997 | S. cerevisiae deletion strains, locus YLR268W, strain sec22, stronger effect = lower value 1.06 | S. cerevisiae deletion strains, locus YLR320W, strain mms22, stronger effect = lower value 0.99 | S. cerevisiae deletion strains, locus YLR330W, strain CHS5, stronger effect = lower value 1 | S. cerevisiae deletion strains, locus YLR342W, strain FKS1 (second series), stronger effect = lower value 1.02 | S. cerevisiae deletion strains, locus YLR342W, strain FKS1, stronger effect = lower value 1.03 | S. cerevisiae deletion strains, locus YLR357W, strain rsc2, stronger effect = lower value 1.05 | S. cerevisiae deletion strains, locus YLR370C, strain arc18, stronger effect = lower value 0.987 | S. cerevisiae deletion strains, locus YLR371W, strain rom2, stronger effect = lower value 1.02 | S. cerevisiae deletion strains, locus YLR384C, strain iki3, stronger effect = lower value 0.996 | S. cerevisiae deletion strains, locus YLR418C, strain cdc73, stronger effect = lower value 1.02 | S. cerevisiae deletion strains, locus YML016C, strain PPZ1, stronger effect = lower value 1 | S. cerevisiae deletion strains, locus YML032C, strain rad52, stronger effect = lower value 1.02 | S. cerevisiae deletion strains, locus YML120C, strain ndi1, stronger effect = lower value 0.999 | S. cerevisiae deletion strains, locus YML124C, strain tub3, stronger effect = lower value 1.01 | S. cerevisiae deletion strains, locus YMR058W, strain fet3, stronger effect = lower value 1.04 | S. cerevisiae deletion strains, locus YMR078C, strain ctf18, stronger effect = lower value 1.02 | S. cerevisiae deletion strains, locus YMR125W, strain sto1, stronger effect = lower value 1.03 | S. cerevisiae deletion strains, locus YMR129W, stronger effect = lower value 0.988 | S. cerevisiae deletion strains, locus YMR205C, strain PFK2, stronger effect = lower value 0.98 | S. cerevisiae deletion strains, locus YMR223W, strain ubp8, stronger effect = lower value 0.98 | S. cerevisiae deletion strains, locus YMR231W, strain pep5, stronger effect = lower value 1.02 | S. cerevisiae deletion strains, locus YMR263W, strain SAP30, stronger effect = lower value 0.995 | S. cerevisiae deletion strains, locus YMR307W, strain GAS1, stronger effect = lower value 0.994 and 0.99 | S. cerevisiae deletion strains, locus YNL067W, strain RPL9B, stronger effect = lower value 0.99 | S. cerevisiae deletion strains, locus YNL071W, strain lat1, stronger effect = lower value 1.02 | S. cerevisiae deletion strains, locus YNL128W, strain TEP1, stronger effect = lower value 1.01 and 0.994 | S. cerevisiae deletion strains, locus YNL153C, strain GIM3, stronger effect = lower value 1.15 | S. cerevisiae deletion strains, locus YNL175C, strain NOP13, stronger effect = lower value 1.01 | S. cerevisiae deletion strains, locus YNL183C, strain NPR1, stronger effect = lower value 0.944 | S. cerevisiae deletion strains, locus YNL197C, strain WHI3, stronger effect = lower value 1.01 | S. cerevisiae deletion strains, locus YNL209W, strain ssb2, stronger effect = lower value 1.02 | S. cerevisiae deletion strains, locus YNL224C, strain SQS1, stronger effect = lower value 1.04 | S. cerevisiae deletion strains, locus YNL233W, strain BNI4, stronger effect = lower value 0.996 | S. cerevisiae deletion strains, locus YNL248C, strain rpa49, stronger effect = lower value 1.03 | S. cerevisiae deletion strains, locus YNL250W, strain rad50, stronger effect = lower value 1.01 | S. cerevisiae deletion strains, locus YNL271C, strain bni1, stronger effect = lower value 1.02 | S. cerevisiae deletion strains, locus YNL298W, strain CLA4, stronger effect = lower value 1.03 | S. cerevisiae deletion strains, locus YNL307C, strain MCK1, stronger effect = lower value 1.03 | S. cerevisiae deletion strains, locus YNL322C, strain KRE1 (second series), stronger effect = lower value 1.03 | S. cerevisiae deletion strains, locus YNR049C, strain mso1, stronger effect = lower value 0.961 | S. cerevisiae deletion strains, locus YNR052C, strain pop2, stronger effect = lower value 1.03 | S. cerevisiae deletion strains, locus YOL006C, strain TOP1, stronger effect = lower value 1 | S. cerevisiae deletion strains, locus YOL012C, strain htz1 0.939 | S. cerevisiae deletion strains, locus YOL147C, strain pex11, stronger effect = lower value 1.02 | S. cerevisiae deletion strains, locus YOR001W, strain rrp6, stronger effect = lower value 1.01 | S. cerevisiae deletion strains, locus YOR061W, strain CKA2, stronger effect = lower value 1 | S. cerevisiae deletion strains, locus YOR069W, strain VPS5, stronger effect = lower value 1 | S. cerevisiae deletion strains, locus YOR070C, strain gyp1, stronger effect = lower value 1.01 | S. cerevisiae deletion strains, locus YOR080W, strain dia2, stronger effect = lower value 1.02 | S. cerevisiae deletion strains, locus YOR083W, strain WHI5 (second series), stronger effect = lower value 1.01 | S. cerevisiae deletion strains, locus YOR083W, strain WHI5, stronger effect = lower value 1 | S. cerevisiae deletion strains, locus YOR106W, strain vam3, stronger effect = lower value 0.996 | S. cerevisiae deletion strains, locus YOR136W, strain idh2, stronger effect = lower value 1.01 | S. cerevisiae deletion strains, locus YOR144C, strain elg1, stronger effect = lower value 1.01 | S. cerevisiae deletion strains, locus YOR184W, strain ser1, stronger effect = lower value 1.01 | S. cerevisiae deletion strains, locus YOR231W, strain MKK1, stronger effect = lower value 0.997 | S. cerevisiae deletion strains, locus YOR265W, strain rbl2, stronger effect = lower value 1.01 | S. cerevisiae deletion strains, locus YOR270C, strain vph1, stronger effect = lower value 1.06 | S. cerevisiae deletion strains, locus YOR290C, strain snf2, stronger effect = lower value 0.999 | S. cerevisiae deletion strains, locus YOR316C, strain cot1, stronger effect = lower value 1.02 | S. cerevisiae deletion strains, locus YPL051W, strain arl3, stronger effect = lower value 1.02 | S. cerevisiae deletion strains, locus YPL078C, strain atp4, stronger effect = lower value 1.05 | S. cerevisiae deletion strains, locus YPL106C, strain sse1, stronger effect = lower value 1.07 | S. cerevisiae deletion strains, locus YPL240C, strain hsp82, stronger effect = lower value 0.979 | S. cerevisiae deletion strains, locus YPL256C, strain CLN2, stronger effect = lower value 0.939 | S. cerevisiae deletion strains, locus YPR119W, strain clb2, stronger effect = lower value 1.02 | S. cerevisiae deletion strains, locus YPR141C, strain kar3, stronger effect = lower value 1 | S. cerevisiae deletion strains, locus YPR163C, strain tif3, stronger effect = lower value 1.02 | S. cerevisiae deletion strains, locus YPR167C, strain met16, stronger effect = lower value 1.02 | S. cerevisiae deletion strains, strain wtn01, stronger effect = lower value 1.02 | S. cerevisiae strains, strain wild type, stronger effect = lower value 0.998
